# Several values for one entry are separate records, joined by “and”; a condition that tells them apart may be missing. Equal values may be shown once. Results filed as inconclusive are left out. Where a call stands in place of a potency, no number is given. Activity calls are given as the source filed them. Unless noted, calls follow the shape of the full dose curve.
# Columns and labels:
# [1] = qHTS for Inhibitors of the Functional Ribonucleoprotein Complex (vRNP) of Lassa (LASV) Arenavirus: LASV Primary Screen - GLuc reporter signal (AID 1347082; calls by dose curve; tested in HEK293 reporter line; also: nearly all actives have a fitted effect of over 60% in size; also: potency is read from the fitted curve at half-maximal effect)
# [2] = qHTS for Inhibitors of the Functional Ribonucleoprotein Complex (vRNP) of Lassa (LASV) Arenavirus: Viability assay - alamar blue signal for LASV Primary Screen (AID 1347083; calls by dose curve; tested in HEK293 reporter line; also: nearly all actives have a fitted effect of over 80% in size; also: potency is read from the fitted curve at half-maximal effect)
# [3] = qHTS for Inhibitors of the Functional Ribonucleoprotein Complex (vRNP) of Lymphocytic Choriomeningitis Arenaviruses (LCMV): Viability assay - alamar blue signal for LCMV Primary Screen (AID 1347085; calls by dose curve; tested in HEK293 reporter line; also: nearly all actives have a fitted effect of over 80% in size; also: potency is read from the fitted curve at half-maximal effect)
# [4] = target: Nucleoprotein (Lymphocytic choriomeningitis virus (strain Armstrong)) (UniProt P09992); assay: qHTS for Inhibitors of the Functional Ribonucleoprotein Complex (vRNP) of Lymphocytic Choriomeningitis Arenaviruses (LCMV): LCMV Primary Screen - GLuc reporter signal (AID 1347086); also: nearly all actives have a fitted effect of over 70% in size; also: potency is read from the fitted curve at half-maximal effect
# [5] = Primary qHTS for Huh7 cytotoxicity: counterscreen for inhibitors of MERS-S pseudotyped particle cell entry (AID 1479147); conditions: outcome: dose series up to 57.1 µM unless noted
# [6] = Primary qHTS for inhibitors of MERS-S pseudo-typed particle cell entry (AID 1479149); also: nearly all actives have a fitted effect of over 60% in size; also: potency is read from the fitted curve at half-maximal effect
# [7] = Primary qHTS for Vero E6 cytotoxicity: counterscreen for inhibitors of SARS-S pseudo-typed particle cell entry (AID 1479150); conditions: outcome: dose series up to 57.1 µM unless noted
# [8] = Cytotoxicity counterscreen for inhibitors of SARS-CoV-2 cell entry (AID 1645845); also: nearly all actives have a fitted effect of over 50% in size
# Outline: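 ATP-content luminescence (ATPLite 1step, 15 min RT) read after 48 h compound exposure of Expi293F cells stably expressing human ACE2; normalized to cells-only wells and media-only wells.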
# [9] = Primary qHTS to identify inhibitors of SARS-CoV-2 cell entry (AID 1645846); conditions: activity change, negative = inhibition: at 57.1 µM (top of the series) unless noted; also: nearly all actives have a fitted effect of over 45% in size; also: potency is read from the fitted curve at half-maximal effect
# Outline: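 Luminescence readout (Bright-Glo luciferase) 48 h after pseudoparticle addition. HEK293-ACE2 cells, 1500/well; compound pre-incubation 1 h; Normalized to spike PP and bald PP.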
# [10] = VSVG counterscreen qHTS to identify inhibitors of SARS-CoV-2 cell entry (AID 1645847); also: potency is read from the fitted curve at half-maximal effect; nearly all actives have a fitted effect of over 65% in size
# Outline: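 HEK293-ACE2 cells (Expi293F stably expressing human ACE2) were pretreated with compound for 1 h at 37 °C, then infected with MLV-based VSV-G pseudotyped particles for 48 h. Luciferase luminescence was normalized to VSV-G PP and bald PP wells.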
# [11] = target: Cytochrome P450 3A4 (Homo sapiens) (UniProt P08684); assay: qHTS Assay for Activators of Cytochrome P450 3A4 (AID 885; active = well fitted curve in the direction sought with a large enough effect; an effect the other way counts as inactive or inconclusive; also: nearly all actives have a fitted effect of over 65% in size; also: potency is read from the fitted curve at half-maximal effect)
# Outline: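 Activators are scored by enhanced luminescence from CYP3A4 conversion of luciferin-PPXE (25uM, equal to KM) to luciferin, after 60 min at RT with an NADPH-regenerating system.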
# [12] = target: Alpha-galactosidase (Coffea arabica) (UniProt Q42656); assay: Counterscreen for Glucocerebrosidase Inhibitors: qHTS Assay for Coffee Bean alpha-Galactosidase at pH 4.5 (AID 957; active = well fitted curve in the direction sought with a large enough effect; an effect the other way counts as inactive or inconclusive)
# Outline: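 Quantitative HTS of compounds (0.7 nM to 77 uM) against coffee bean alpha-galactosidase at pH 4.5, measuring 4-methylumbelliferone fluorescence released from 80 uM substrate.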
# [13] = target: Alpha-galactosidase (Coffea arabica) (UniProt Q42656); assay: Counterscreen for Glucocerebrosidase Inhibitors: qHTS Assay for Coffee Bean alpha-Galactosidase at pH 5.9 (AID 998; active = well fitted curve in the direction sought with a large enough effect; an effect the other way counts as inactive or inconclusive)
# Outline: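 Fluorogenic 4-MU substrate hydrolysis, 80 uM substrate and 2 nM coffee bean alpha-galactosidase, pH 5.9 citrate buffer, 20 min at room temperature, then NaOH/glycine stop. Titration 0.7 nM–77 uM, normalized to no-enzyme and enzyme controls, AC50 via Hill equation.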
# [14] = Validation screen for inhibitors of Lassa infection (AID 463096)
# [15] = Inducers of the Endoplasmic Reticulum Stress Response (ERSR) in human glioma: Validation (AID 504836; active = well fitted curve in the direction sought with a large enough effect; an effect the other way counts as inactive or inconclusive)
# Outline: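 ERSR induction read as luciferase luminescence (Bright-Glo, 10 min at room temperature) in stably transfected human U87-MG glioma cells exposed to compounds for 16 h, using GRP78 as sensor.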
# [16] = Confirmatory qHTS to identify inhibitors of SARS-CoV-2 cell entry (AID 1645844); also: potency is read from the fitted curve at half-maximal effect; nearly all actives have a fitted effect of over 45% in size
# Outline: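 Luminescence entry read-out after 48 h: spike-pseudotyped MLV particles (Wuhan-Hu-1, 19-aa C-terminal truncation) added to compound-pretreated (1 h) HEK293-ACE2 cells; Data were normalised to bald PP and spike PP wells.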
# [17] = target: Cytochrome P450 3A4 (Homo sapiens) (UniProt P08684); assay: qHTS Assay for Inhibitors and Substrates of Cytochrome P450 3A4 (AID 884; active = well fitted curve in the direction sought with a large enough effect; an effect the other way counts as inactive or inconclusive; also: nearly all actives have a fitted effect of over 50% in size)
# Outline: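 Luminescent readout of luciferin produced by CYP3A4 (20 nM) dealkylation of Luciferin-PPXE, 25 uM (its KM). NADPH-driven reaction ran 60 min at RT after 10 min compound preincubation; data scaled to 57 uM ketoconazole as 100% inhibition.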
# [18] = qHTS Assay for Lipid Storage Modulators (AID 1519); conditions: Drosophila S3 cells, BODIPY lipid droplet/cell ratio, laser cytometry, cells loaded with oleic acid
# Outline: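 Cells seeded at 5,000 per well were treated with compounds over a concentration series and loaded with oleic acid (400 uM, as added). Lipid droplet fluorescence (488 nm excitation, 500-530 nm channel) was read by laser-scanning cytometry and normalized to 20 uM Triacsin C.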
# Sequence of Cytochrome P450 3A4 (Homo sapiens) (P08684 whole entry, looked up): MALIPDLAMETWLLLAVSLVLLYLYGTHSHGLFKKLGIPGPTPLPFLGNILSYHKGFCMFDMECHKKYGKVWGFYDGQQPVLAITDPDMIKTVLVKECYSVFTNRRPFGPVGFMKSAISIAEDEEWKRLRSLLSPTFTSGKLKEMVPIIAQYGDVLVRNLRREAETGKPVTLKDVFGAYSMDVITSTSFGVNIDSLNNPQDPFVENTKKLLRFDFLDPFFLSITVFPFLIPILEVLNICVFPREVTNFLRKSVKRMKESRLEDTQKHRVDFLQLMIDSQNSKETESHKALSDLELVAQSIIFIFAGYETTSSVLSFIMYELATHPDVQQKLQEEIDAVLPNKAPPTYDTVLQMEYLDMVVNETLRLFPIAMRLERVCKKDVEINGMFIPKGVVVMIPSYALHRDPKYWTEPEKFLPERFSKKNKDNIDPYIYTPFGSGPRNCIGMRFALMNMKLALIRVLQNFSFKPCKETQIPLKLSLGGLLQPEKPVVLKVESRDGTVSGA
# Sequence of Nucleoprotein (Lymphocytic choriomeningitis virus (strain Armstrong)) (P09992 whole entry, looked up): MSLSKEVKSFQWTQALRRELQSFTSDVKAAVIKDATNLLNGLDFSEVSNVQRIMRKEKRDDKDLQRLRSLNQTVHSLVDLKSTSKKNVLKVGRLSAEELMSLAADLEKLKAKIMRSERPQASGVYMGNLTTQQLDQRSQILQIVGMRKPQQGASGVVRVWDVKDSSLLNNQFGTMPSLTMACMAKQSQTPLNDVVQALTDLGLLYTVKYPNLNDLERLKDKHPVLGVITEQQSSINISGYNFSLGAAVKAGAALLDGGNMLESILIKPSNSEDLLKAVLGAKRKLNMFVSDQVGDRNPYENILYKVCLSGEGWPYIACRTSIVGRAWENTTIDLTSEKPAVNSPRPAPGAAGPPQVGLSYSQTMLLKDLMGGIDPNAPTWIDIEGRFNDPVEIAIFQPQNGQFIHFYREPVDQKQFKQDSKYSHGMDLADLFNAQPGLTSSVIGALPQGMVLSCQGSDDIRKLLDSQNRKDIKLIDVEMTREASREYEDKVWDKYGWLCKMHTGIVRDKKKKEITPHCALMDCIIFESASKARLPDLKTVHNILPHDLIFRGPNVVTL
# Sequence of Alpha-galactosidase (Coffea arabica) (Q42656 whole entry, looked up): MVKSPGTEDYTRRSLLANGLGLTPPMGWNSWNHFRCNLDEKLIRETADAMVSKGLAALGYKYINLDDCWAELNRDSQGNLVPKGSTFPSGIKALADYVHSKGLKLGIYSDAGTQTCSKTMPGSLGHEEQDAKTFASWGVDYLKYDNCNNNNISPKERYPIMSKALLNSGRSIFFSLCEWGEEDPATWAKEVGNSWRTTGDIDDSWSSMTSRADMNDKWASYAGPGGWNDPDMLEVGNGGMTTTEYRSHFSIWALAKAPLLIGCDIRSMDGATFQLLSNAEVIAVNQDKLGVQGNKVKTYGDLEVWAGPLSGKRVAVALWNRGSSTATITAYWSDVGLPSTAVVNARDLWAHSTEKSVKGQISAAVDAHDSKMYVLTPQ
smiles,measurement,setting,value
CC1(C)CCC(CN2CCN(c3ccc(C(=O)NS(=O)(=O)c4ccc(NCC5CCOCC5)c([N+](=O)[O-])c4)c(Oc4cnc5[nH]ccc5c4)c3)CC2)=C(c2ccc(Cl)cc2)C1,Potency,[1],inactive
same,Potency,[2],inactive
same,Potency,[3],inactive
same,Potency,[4],inactive
same,outcome,[5],inactive
same,Potency,[6],inactive
same,outcome,[7],inactive
same,Potency,[8],inactive
same,"activity change, negative = inhibition",[9],-9.23% and -30%
O=[N+]([O-])c1c(Cl)cccc1-c1c[nH]cc1Cl,Potency,[1],inactive
same,Potency,[2],inactive
same,Potency,[3],inactive
same,Potency,[4],inactive
same,outcome,[5],inactive
same,outcome,[7],inactive
CC(O)[C@H]1CC[C@H]2[C@@H]3CC[C@@H]4C[C@@H](O)CC[C@]4(C)[C@H]3CC[C@]12C (stereo partly specified),Potency,[1],inactive
same,Potency,[2],inactive
same,Potency,[3],inactive
same,Potency,[4],inactive
same,outcome,[5],inactive [at 114 µM]
same,Potency,[6],inactive
same,outcome,[7],inactive [at 114 µM]
same,Potency,[8],inactive
same,"activity change, negative = inhibition",[9],-11.6% [at 114 µM]
CC(C)C(=O)Oc1ccc(CO)cc1[C@H](CCN(C(C)C)C(C)C)c1ccccc1,Potency,[1],inactive
same,Potency,[2],inactive
same,Potency,[3],inactive
same,Potency,[4],inactive
same,outcome,[5],inactive
same,Potency,[6],14100 nM (active)
same,outcome,[7],inactive
same,Potency,[8],inactive
same,Potency,[9],14100 nM (active)
same,Potency,[10],21500 nM (active)
Nc1cccc2c1C(=O)N(C1CCC(=O)NC1=O)C2=O (stereo unspecified),Potency,[1],inactive
same,Potency,[2],inactive
same,Potency,[3],inactive
same,Potency,[4],inactive
same,outcome,[5],inactive
same,Potency,[6],inactive
same,outcome,[7],inactive
same,Potency,[8],inactive
same,"activity change, negative = inhibition",[9],-12.7%
CC(C)(O)C1OC2CCC3(C)C(O)(CCC4Cc5c([nH]c6ccccc56)C43C)C2=CC1=O (stereo unspecified),Potency,[1],inactive
same,Potency,[2],inactive
same,Potency,[3],inactive
same,Potency,[4],inactive
CC(C)COC(=O)OCN1C(=O)CN(CCN2CC(=O)N(COC(=O)OCC(C)C)C(=O)C2)CC1=O,Potency,[11],inactive
same,outcome,[12],inactive
same,outcome,[13],inactive
same,Potency,[14],inactive
same,outcome,[15],inactive
same,Potency,[1],inactive
same,Potency,[2],inactive
same,Potency,[3],inactive
same,Potency,[4],inactive
same,outcome,[5],inactive
same,Potency,[6],inactive
same,outcome,[7],inactive
same,Potency,[8],inactive
same,"activity change, negative = inhibition",[9],-21.8%
NC(N)=NCc1cccc(I)c1,outcome,[12],inactive
same,outcome,[13],inactive
same,Potency,[14],inactive
same,outcome,[15],inactive
same,Potency,[1],inactive
same,Potency,[2],inactive
same,Potency,[3],inactive
same,Potency,[4],inactive
same,outcome,[5],inactive
same,Potency,[6],inactive
same,outcome,[7],inactive
same,Potency,[8],inactive
Cc1ccc(C(=O)Nc2cccc(C(F)(F)F)c2)cc1Nc1nc(-c2cccnc2)nc2c1cnn2C,Potency,[1],inactive
same,Potency,[2],inactive
same,Potency,[3],inactive
same,Potency,[4],inactive
same,Potency,[8],inactive
C=C1C(=O)[C@@]23C(CC[C@@H]1[C@H]2O)[C@@]12CO[C@]3(O)[C@@H](O)[C@@H]1C(C)(C)CC[C@@H]2O (stereo partly specified),Potency,[1],9680 nM (active)
same,Potency,[2],6850 nM (active)
same,Potency,[3],2170 nM (active)
same,Potency,[4],1220 nM (active)
CCC(=O)NCC[C@@H]1CCc2ccc3c(c21)CCO3,Potency,[1],inactive
same,Potency,[2],inactive
same,Potency,[3],inactive
same,Potency,[4],inactive
same,outcome,[5],inactive
same,Potency,[6],inactive
same,outcome,[7],inactive
same,Potency,[8],inactive
same,"activity change, negative = inhibition",[9],-26.7%
N#CC(c1ccc(Cl)cc1)c1c(Cl)cc(-n2ncc(=O)[nH]c2=O)cc1Cl (stereo unspecified),Potency,[1],inactive
same,Potency,[2],inactive
same,Potency,[3],inactive
same,Potency,[4],inactive
same,outcome,[5],inactive
same,outcome,[7],inactive
same,Potency,[16],13.6 nM (active)
same,Potency,[8],inactive
same,Potency,[10],21500 nM (active)
CN(C/C=C/c1ccccc1)Cc1cccc2ccccc12,Potency,[1],inactive
same,Potency,[2],inactive
same,Potency,[3],inactive
same,Potency,[4],inactive
same,outcome,[5],inactive
same,outcome,[7],inactive
same,Potency,[8],inactive
N[C@@H](CC(=O)N1CCn2c(nnc2C(F)(F)F)C1)Cc1cc(F)c(F)cc1F,Potency,[1],inactive
same,Potency,[2],inactive
same,Potency,[3],inactive
same,Potency,[4],inactive
same,outcome,[5],inactive
same,Potency,[6],inactive
same,outcome,[7],inactive
same,Potency,[8],inactive
same,"activity change, negative = inhibition",[9],-27.8%
Cc1ccc(NC(=O)C2(c3ccc4c(c3)OC(F)(F)O4)CC2)nc1-c1cccc(C(=O)O)c1,Potency,[1],38.5 nM (active)
same,Potency,[2],43.2 nM (active)
same,Potency,[3],68.5 nM (active)
same,Potency,[4],21.7 nM (active)
same,outcome,[5],inactive
same,Potency,[6],inactive
same,outcome,[7],inactive
same,Potency,[8],inactive
same,Potency,[9],inactive
same,"activity change, negative = inhibition",[9],-24.6%
OC1(c2ccc(Cl)cc2)CCN(Cc2c[nH]c3ccccc23)CC1,Potency,[17],inactive
same,Potency,[11],2510 nM (active)
same,outcome,[12],inactive
same,outcome,[13],inactive
same,"activity change, negative = inhibition",[18]; at 57.5 µM (top of the series),1.03% (inactive)
same,max response,[18]; measured here: cell count channel max response,-29.2%
same,max response,[18]; measured here: lipid channel max response,-25.1%
same,outcome,[15],inactive
same,Potency,[1],inactive
same,Potency,[2],inactive
same,Potency,[3],inactive
same,Potency,[4],inactive
CS(=O)(=O)N(Cc1ccco1)CC(O)Cn1c2ccccc2c2ccccc21 (stereo unspecified),Potency,[1],inactive
same,Potency,[2],inactive
same,Potency,[3],inactive
same,Potency,[4],inactive
same,Potency,[16],6810 nM (active)
same,Potency,[8],inactive
same,"activity change, negative = inhibition",[9],-37.4%
same,Potency,[10],429 nM (active)
CC(C)c1nn(-c2c(Cl)cccc2Cl)c2nc(Cc3ccc(OCCO)cc3)[nH]c(=O)c12,Potency,[1],172 nM (active)
same,Potency,[2],217 nM (active)
same,Potency,[3],153 nM (active)
same,Potency,[4],243 nM (active)
same,Potency,[16],34.1 nM (active)
same,Potency,[8],inactive
same,"activity change, negative = inhibition",[9],-95.3%
same,Potency,[10],54.1 nM (active)
Nc1nccc(-c2ccc3noc(-c4ccc(Cl)cc4)c3c2)n1,Potency,[1],2430 nM (active)
same,Potency,[2],7690 nM (active)
same,Potency,[3],6850 nM (active)
same,Potency,[4],4850 nM (active)
same,Potency,[8],inactive
N#CC1(c2cccc(C(=O)Nc3cc(Oc4ccc5nc(NC(=O)C6CC6)sc5n4)ccc3F)c2Cl)CC1,Potency,[1],inactive
same,Potency,[2],inactive
same,Potency,[3],inactive
same,Potency,[4],inactive
same,Potency,[16],2710 nM (active)
same,Potency,[8],inactive
same,Potency,[10],304 nM (active)
